High-throughput results as filed in PubChem.
This is a sample that favours compounds with a hit; in the whole collection about 11% have one here.
IL1B secr inh: inhibitors of inflammasome signaling (IL-1 beta secretion); THP-1 LPS/ATP IL-1B secretion, AlphaLISA, 16 h; hits give low values; activity change, % at 57.5 µM; 360,000 compounds, 4.7% hits; in the data active = activity change below about -50%; inconclusive = mostly about -30% to -49%; note: % is set by controls: 0 for no effect and ±100 for the full control effect
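Secreted IL-1B measured by AlphaLISA bead assay after 16 h compound exposure of THP-1 cells; compounds (final up to 57.5 uM) added 1 h before LPS (250 ng/mL) and ATP (1.25 mM) stimulation; lower signal means less secretion.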
Gal4-VP16 FLuc: inhibits Gal4-VP16 luciferase reporter, ROR gamma counter-screen; 310,000 compounds, 3.5% hits; Drosophila S2 Gal4-VP16 UAS-luciferase, luminescence, 20 h; Potency, µM (titrated, usually from 53.6 µM), inactives show at the highest dose activity, negative = inhibition, usual class: inhibitors;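 note: Gal4-VP16 expression switched on by copper sulfate through the metallothionein promoter; potency is the fitted concentration of half-maximal effect; % is set by controls: 0 for no effect and ±100 for the full control effect; nearly all actives have a fitted effect of over 50% in size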
MCF10A rerep: induces DNA re-replication in MCF 10a normal breast cells. MCF 10A DNA re-replication, Hoechst nuclear intensity, 48 h. Potency, µM (titrated, usually from 46.1 µM), inactives show top-dose activity, positive = re-replication, hits mostly activators. 350,000 compounds, 2.9% hits; note: potency is the fitted concentration of half-maximal effect; % of control where 0% means no effect; nearly all actives have a fitted effect of over 50% in size
RORgamma inh: inhibitors of mouse ROR gamma transcriptional activity. P51450. Drosophila S2 Gal4-RORgamma UAS-luciferase reporter, 20 h. Potency, µM (doses to about 53.6 µM), for inactives: top-dose activity change, negative = inhibition, hits mostly inhibitors. 310,000 compounds, 5.4% hits. AID 2551; note: potency is the fitted concentration of half-maximal effect; % is set by controls: 0 for no effect and ±100 for the full control effect; nearly all actives have a fitted effect of over 60% in size
Target sequence (P51450 whole entry, looked up, the tested form may be a part): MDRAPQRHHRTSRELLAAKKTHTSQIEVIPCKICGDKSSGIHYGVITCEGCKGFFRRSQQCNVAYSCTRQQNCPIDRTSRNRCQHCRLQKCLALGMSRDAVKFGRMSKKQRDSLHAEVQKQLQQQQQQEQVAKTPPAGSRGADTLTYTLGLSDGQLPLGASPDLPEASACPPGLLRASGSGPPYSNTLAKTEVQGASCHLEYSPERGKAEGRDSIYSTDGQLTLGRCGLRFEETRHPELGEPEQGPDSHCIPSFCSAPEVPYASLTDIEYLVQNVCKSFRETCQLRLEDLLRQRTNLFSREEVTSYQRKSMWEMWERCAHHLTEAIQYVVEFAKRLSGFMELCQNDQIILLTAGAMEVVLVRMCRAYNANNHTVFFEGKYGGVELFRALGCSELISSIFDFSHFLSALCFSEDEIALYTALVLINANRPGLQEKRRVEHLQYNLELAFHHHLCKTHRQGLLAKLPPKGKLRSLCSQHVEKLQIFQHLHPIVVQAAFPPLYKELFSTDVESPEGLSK
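Compounds are pin-transferred onto Drosophila Schneider cells expressing a copper-inducible Gal4–ROR gamma transactivation domain fusion. After 1 hr, copper sulfate is added to 700 uM final; luciferase is read 20 hr later.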
SW480 rerep: induces DNA re-replication in SW480 colon adenocarcinoma cells; AID 624297; Potency, µM (titrated, usually from 46.1 µM), for the others: at the highest dose re-replication activation, hits mostly activators; SW480 DNA re-replication, Hoechst DNA content imaging, 48 h; 340,000 compounds, 1.8% hits; note: potency is the fitted concentration of half-maximal effect; % of control where 0% means no effect; nearly all actives have a fitted effect of over 55% in size
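Compounds, transferred as 23 nL by pin tool, were incubated with cells for 48 hr; DNA content per nucleus was then quantified by Hoechst staining and fluorescence plate imaging.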
Numbers without * were called inactive; [ ] = remark or other dose. Unless noted, calls come from the whole dose curve; as a rule, active = well fitted curve in the direction sought with a large enough effect; inconclusive = small, poorly fitted or top-dose-only effect, or another doubt; inactive = no such curve, though single readings can be large; an effect the other way counts as inactive or inconclusive.

Cc1cccc(N2CCc3c2nc2ccc(Br)cc2c3N)c1 was read as IL1B secr inh -94*, Gal4-VP16 FLuc inconclusive, MCF10A rerep -5%, RORgamma inh inconclusive and SW480 rerep -2%.
COc1ccc(/C=N/NC(=O)c2ccccc2O)cc1CSc1ccccn1 was read as IL1B secr inh 0, Gal4-VP16 FLuc inconclusive, MCF10A rerep -31%, RORgamma inh 16µM* and SW480 rerep -3%.
For CCOC(=O)C(C)Sc1nnc(-c2ccccc2O)n1-c1ccc(C)cc1 (stereo not given) the results were IL1B secr inh 10, Gal4-VP16 FLuc 5.6µM*, MCF10A rerep 9%, RORgamma inh 3.2µM* and SW480 rerep -7%.
For COc1cc(/C=C/c2nc3ccccc3c(=O)[nH]2)cc(OC)c1OC the results were IL1B secr inh inconclusive, Gal4-VP16 FLuc -11%, MCF10A rerep 18µM*, RORgamma inh 2% and SW480 rerep 3.3µM*.
For CCCCCC(C)NC(=S)NC(=O)c1cc(S(=O)(=O)N2CCOCC2)ccc1C (stereo not given) the results were IL1B secr inh -1, Gal4-VP16 FLuc 11µM*, MCF10A rerep 15%, RORgamma inh 10µM* and SW480 rerep -2%.
CC(=O)OC[C@@H]1CN(Cc2ccccc2)C[C@H](n2cnc3c(NC4CCC4)ncnc32)O1 was read as IL1B secr inh 1.
`COc1cc2c(c(OC)c1OC)-c1ccc(NC(=O)c3ccc(F)cc3)c(=O)cc1[C@@H](NC(C)=O)CC2` gave IL1B secr inh 14, Gal4-VP16 FLuc 1%, MCF10A rerep 3.3µM*, RORgamma inh 44% and SW480 rerep inconclusive.
Screening COC(=O)c1cc(S(=O)(=O)N2CCOCC2)c(Cl)cc1N1CCOCC1 returned IL1B secr inh 35, Gal4-VP16 FLuc 6%, MCF10A rerep -179%[0.0737 µM], RORgamma inh 10% and SW480 rerep -3%.
Screening CC(C)(C)NCC(O)COc1ccccc1C(=O)CCc1ccccc1 (stereo not given) returned IL1B secr inh -77*, Gal4-VP16 FLuc -14%, MCF10A rerep 11%, RORgamma inh inconclusive and SW480 rerep inconclusive.
For CCCc1nnc(NC(=O)c2cccc(OC)c2)s1 the results were IL1B secr inh 0, Gal4-VP16 FLuc -17%, MCF10A rerep 4%, RORgamma inh 7.1µM* and SW480 rerep -4%.
`O=C(Nc1ccccc1N1CCCCC1)c1ccc(OC(F)F)cc1` gave IL1B secr inh 0, Gal4-VP16 FLuc 1%, MCF10A rerep 13µM*, RORgamma inh -3% and SW480 rerep 26%.
For CC1(C(=O)NS(=O)(=O)C2CC2)CCN(C(=O)c2c(F)cccc2F)C1 (stereo not given) the results were IL1B secr inh 19.
N#CC1C(=N)Cc2ccccc2-c2ccccc21 (stereo not given) was read as IL1B secr inh -17, MCF10A rerep inconclusive and SW480 rerep 16µM*.
For Cc1no[n+]([O-])c1COc1cccc(/C=C2\N=C(c3ccccc3)OC2=O)c1 the results were IL1B secr inh -15, Gal4-VP16 FLuc -14%, MCF10A rerep 1%, RORgamma inh -6% and SW480 rerep -1%.
Screening COc1ccc(/C=N\NC(=O)c2ccccc2Br)cc1COc1c(F)c(F)cc(F)c1F returned IL1B secr inh -25, Gal4-VP16 FLuc inconclusive, MCF10A rerep 4.6µM*, RORgamma inh inconclusive and SW480 rerep inconclusive.
`CC(C)(C)C(=O)CSc1nc2c(c(-c3cccs3)c1C#N)CCC2` gave IL1B secr inh 15, Gal4-VP16 FLuc 4%, MCF10A rerep 4.1µM*, RORgamma inh inconclusive and SW480 rerep inconclusive.
For c1ccc(-c2ccccc2OCCCCN2CCCCC2)cc1 the results were IL1B secr inh -63*, Gal4-VP16 FLuc -18%, MCF10A rerep 9%, RORgamma inh -43% and SW480 rerep inconclusive.
CN(C)c1nc(C(=O)NN)nc(N(C)C)n1 was read as IL1B secr inh -8, Gal4-VP16 FLuc -1%, MCF10A rerep 3.7µM*, RORgamma inh -36% and SW480 rerep 16%.
`N=C1/C(=C/c2cccs2)C(=O)N=C2SN=C(SCc3ccccc3)N12` gave IL1B secr inh 16, Gal4-VP16 FLuc 18%, MCF10A rerep inconclusive, RORgamma inh 41% and SW480 rerep -5%.
`Cc1ccccc1N1C(=O)c2cc(N)ccc2N/C1=C\F` gave Gal4-VP16 FLuc -2%, MCF10A rerep -2%, RORgamma inh 15% and SW480 rerep -4%.
O=C(C[C@H]1C/C=C\CC[C@@H](Cc2ccc(F)cc2)C(=O)O[C@@H](c2ccccc2)CNC1=O)N[C@@H](CO)Cc1ccccc1 was read as IL1B secr inh 29, MCF10A rerep 1% and SW480 rerep -3%.
For O=C(Cc1ccc(Cl)cc1)NC(=S)Nc1ccccc1N1CCOCC1 the results were IL1B secr inh 17, Gal4-VP16 FLuc 5µM*, MCF10A rerep inconclusive, RORgamma inh 5µM* and SW480 rerep -4%.
`Cc1ccc(NC(=O)CNCC2CCCCC2)cc1S(=O)(=O)N(C)C` gave IL1B secr inh -23, Gal4-VP16 FLuc -4%, MCF10A rerep 6%, RORgamma inh 12% and SW480 rerep -15%.
CC(C)=CCCC1(C)C=Cc2c(c(C)cc3c2[nH]c2ccccc23)O1 (stereo not given) was read as Gal4-VP16 FLuc -7% and RORgamma inh 30%.
For O=C(COc1ccc(C(=O)c2ccccc2)cc1)NCc1ccc(F)cc1 the results were IL1B secr inh -3, Gal4-VP16 FLuc -25%, MCF10A rerep 4.1µM*, RORgamma inh 18% and SW480 rerep 7.3µM*.
`CO[C@H]1OC[C@@]2(C)[C@@H]3C4=C(CN2C(=O)OC(C)(C)C)[C@H](C)[C@H](CO)[C@H](CO)[C@H]4CC[C@H]13` gave Gal4-VP16 FLuc 6% and RORgamma inh -8%.
Screening S=c1[nH]nc(-c2ccco2)n1/N=C/c1cccc(Cl)c1Cl returned IL1B secr inh 0, Gal4-VP16 FLuc inconclusive, MCF10A rerep 4%, RORgamma inh inconclusive and SW480 rerep 1%.
Screening Cc1ccc(OCCNC(=O)/C=C/c2ccco2)cc1C returned IL1B secr inh -19, Gal4-VP16 FLuc -3%, MCF10A rerep -1%, RORgamma inh 11% and SW480 rerep -4%.
For C/C(=N\NC(=O)c1cccc(Cl)c1)C1C(=O)c2ccccc2C1=O the results were IL1B secr inh 0, Gal4-VP16 FLuc -4%, MCF10A rerep inconclusive, RORgamma inh -4% and SW480 rerep 3.7µM*.
